High-throughput results as filed in PubChem BioAssay.
MRP1 act: activators of MRP-1; viability increase, % at 10 µM; H69AR cells + doxorubicin, viability rescue, CellTiter-Glo; 140,000 tested, 0.61% active;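 active = viability gain under doxorubicin at or above a set limit, the compound median plus 3 SD, cut at about 4.7% in these data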;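 also: MRP-1 overexpressing cells given doxorubicin 25 µM after compound pretreatment; 18-22 h compound pretreatment then 72 h with doxorubicin before readout; 0% = doxorubicin-only wells and 100% = vehicle-treated cells without doxorubicin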
sdo1 growth: sdo1-depleted yeast growth rescue. S. cerevisiae sdo1-depleted JHY4D growth rescue, OD600 30 h; stronger effect = higher value; pdr5 snq2 efflux-pump mutant strain. z-score at 10 µM. 140,000 tested, 0.21% active. AID 817;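 active = z-score above 3 at both the 24 hr and the 30 hr optical density reads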;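 also: z-score against mean and SD of all compound wells on the same plate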
NFkB transloc inh: blocks IL-1B driven NFkB nuclear translocation in HUVEC cells. HUVEC IL-1B NFkB p65 nuclear translocation imaging. inhibition, % at 2 µM. 94,000 tested, 0.43% active. AID 796;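 active = inhibition above about 30% together with a positive call from visual inspection of the well image, limit read from the data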;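 also: nuclear over cytoplasmic p65 intensity ratio measured by imaging; 0% = IL-1B stimulated DMSO wells and 100% = unstimulated DMSO wells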
NFkB transloc pot: enhances IL-1B driven NFkB nuclear translocation; activation, % at 2 µM; HUVEC IL-1B NFkB p65 nuclear translocation imaging; AID 819; 94,000 tested, 0.3% active;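 active = activation above 40%, about the mean plus 3 SD, also judged a hit on visual image review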;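 also: percent activation is computed from the nuclear over cytoplasmic p65 intensity ratio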
IL1B cytotox: HUVEC cytotoxicity counter-screen, IL-1B stimulated; HUVEC cell count loss, Hoechst imaging; cell count reduction, % at 2 µM; 94,000 tested, 0.41% active; AID 845;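 active = cell count reduction more than 3 SD above the screen-wide mean, cut at about 70% in these data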;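 also: normalized per plate to untreated control cells as the no-loss baseline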
MRP resist rev: compounds reversing MRP-mediated drug resistance; 85,000 tested, 0.04% active; H69AR cells + 2 uM doxorubicin, CellTiter-Glo, 72 h; differential viability (reversal), % at 10 µM;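 active = viability drop by adding the cancer drug above about 55%, with treated viability meeting a 40% cutoff, limit read from the data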;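 also: viability without doxorubicin minus viability with 2 µM doxorubicin for each compound; larger differential means the compound sensitizes cells more to doxorubicin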
An asterisk follows results filed as active; nt = no result given. An excerpt weighted towards active compounds, which were near 1.4% of everything screened.

SMILES | MRP1 act | sdo1 growth | NFkB transloc inh | NFkB transloc pot | IL1B cytotox | MRP resist rev
CC(Oc1ccc2ccc(=O)oc2c1)C(=O)c1ccccc1 (stereo not given) | 1 | -1.1 | nt | nt | nt | nt
Cc1ccc(Nc2nc(CSc3nnnn3C)cs2)cc1 | 5.4* | -0.54 | 1 | -1 | 4 | 25
CCc1ccccc1NCC(=O)Nc1ccc(Cl)c(C(F)(F)F)c1 | -2 | -1.7 | nt | nt | nt | nt
CCCCCCCN=CC1=C(O)CC(c2ccccc2)CC1=O (stereo not given) | -2 | -0.13 | nt | nt | nt | nt
COc1ccc(NC(=O)CN2C(=O)C(C)SC(C)C2=O)c(OC)c1 (stereo not given) | 1 | 0.5 | nt | nt | nt | nt
CCN1c2ccccc2-c2nc3ccccc3n2C1c1cccs1 (stereo not given) | -2 | -0.79 | nt | nt | nt | nt
CCOCCCNC(=O)CCCOc1ccccc1 | -3 | 0.64 | 2 | -2 | -28 | -13
Cc1ccc(C(=O)NCc2nnc(SCC(=O)Nc3sc4c(c3C#N)CCCC4)n2C)cc1 | -2 | -0.16 | -33 | 33 | 82* | -6
O=C1CC(C(=O)Nc2ccc(C(=O)N3CCOCC3)cc2)C2(CCCCC2)O1 (stereo not given) | 0 | 1.9 | 1 | -1 | 90* | 3
CSC(=O)CC(=O)NC(=O)c1ccccc1 | 1 | 0.11 | 2 | -2 | 89* | 0
COC(=O)/C(=C\c1ccc([N+](=O)[O-])o1)NC(=O)c1ccccc1 | -5 | -0.1 | -2 | 2 | -32 | nt
CCOC(=O)c1c(-c2ccc(C)cc2)csc1NC1=NS(=O)(=O)c2ccccc21 | -2 | -0.11 | nt | nt | nt | nt
Cc1ccc(C[n+]2cccc(-c3ccccc3)c2)c(C)c1 | -2 | -0.28 | nt | nt | nt | nt
Cc1cc(C)c(OCCCCCNCCO)c(C)c1 | -3 | -0.07 | -42 | 42* | -17 | 8
CC(=O)CCc1c[nH]c2c(C(=O)O)cccc12 | 0 | 0.51 | 41* | -41 | -5 | 11
C/C(=N\NC(=O)c1c(Cl)cnn1C)c1ccc(NC(=O)c2ccncc2)cc1 | -1 | -0.04 | nt | nt | nt | nt
CCN(CC)c1ccc(/C=N/NC(=O)Nc2nonc2N)cc1 | -1 | 0.27 | nt | nt | nt | nt
N#Cc1nc(COc2ccccc2)oc1N1CCCC1 | 5.0* | -0.72 | -3 | 3 | 3 | nt
CCCCNc1oc(-c2ccc(OC)cc2)nc1S(=O)(=O)c1ccccc1 | 6.2* | -1.2 | 4 | -4 | -10 | 7
COc1ccc(C(C)n2c(C)c3c(C)nnc(C)c3c2C)cc1 (stereo not given) | -3 | -0.16 | 41* | -41 | -20 | 4
O=C(c1ccncc1)N(c1ccc2oc3c(c2c1)CCCC3)S(=O)(=O)c1ccc(F)cc1 | -2 | -0.76 | nt | nt | nt | nt
O=C(NNC(=O)c1cccc(S(=O)(=O)N2CCN(c3ccccc3)CC2)c1)c1ccc(Cl)cc1 | 10* | 0.56 | nt | nt | nt | nt
O=C(c1cccc(S(=O)(=O)N2CCCC2)c1)N1CCN(c2ccccc2)CC1 | -2 | 0.75 | 0 | 0 | 14 | 0
CCOc1cc(C#N)c(NC(=O)c2cccnc2Cl)cc1OCC | -1 | 0.98 | 7 | -7 | -13 | 13
COc1ccc(C2CC(c3cccc(Cl)c3)n3nc(N)nc3N2)cc1 (stereo not given) | 0 | 0.36 | nt | nt | nt | 23
SMILES | MRP1 act | sdo1 growth | NFkB transloc inh | NFkB transloc pot | IL1B cytotox | MRP resist rev
O=C(O)c1cc(S(=O)(=O)NCc2ccco2)c(Cl)cc1Cl | -4 | 0.42 | -2 | 2 | 26 | 10
Cc1c(C(=O)NC(C(C)C)C(C)C)cccc1[N+](=O)[O-] | 0 | 0.52 | nt | nt | nt | nt
O=C(Nc1ccc(-c2cn3ccsc3n2)cc1)C1CCCC1 | -3 | 3.4 | 100* | -100 | 90* | 2
CCOc1cc2[nH]c(=O)n(CCC(=O)N3CCN(c4ccccc4OC)CC3)c(=O)c2cc1OCC | -3 | 1.2 | -28 | 28 | -42 | 8
Cc1nnc(C)c2c(C)n(C(C)c3ccccc3)c(C)c12 (stereo not given) | -3 | 1.2 | -8 | 8 | 9 | 4
CSc1nc2c(ccc3ccccc32)o1 | 4.9* | -0.22 | -19 | 19 | 3 | 5
O=C(CSc1nnnn1-c1ccccc1)Nc1nsc(-c2ccccc2)n1 | -1 | -0.36 | -4 | 5 | -10 | -13
O=C(COC(=O)C12CC3CC(CC(C3)C1)C2)Nc1ccccc1F | 0 | -0.2 | nt | nt | nt | nt
COc1cc(/C=C(\C#N)c2ccccn2)ccc1OCc1ccccc1Cl | 5.9* | -0.86 | nt | nt | nt | nt
CCCC(=O)Nc1c2c(nn1-c1ccc(C)cc1C)CSC2 | -2 | 0.61 | 15 | -15 | 83* | 12
COC(=O)c1ccc(S(=O)(=O)N2C3CCC2CC(NC(=O)C2CC2)C3)cc1 (stereo not given) | -1 | -0.61 | 23 | -23 | 84* | -12
O=C(NC(=S)Nc1nc(-c2ccccc2)cs1)c1cncc(Br)c1 | 6.8* | 0.86 | 16 | -16 | -11 | nt
CC(C)c1ccc(OCC(=O)NCCO)cc1 | 2 | 1.4 | nt | nt | nt | nt
CCOC(=O)Nc1nnc(CCc2ccccc2)s1 | -1 | 1.1 | 101* | -101 | -5 | 15
O=C(O)/C=C\C(=O)NC1CCCCC1 | 29* | 0.01 | nt | nt | nt | nt
COc1ccccc1CC(=O)Nc1ccc(-c2noc(COc3ccc(Br)cc3)n2)cc1 | -1 | -0.78 | -50 | 50* | -8 | -7
COc1ccc(NC(=O)Cn2nc(C(F)(F)F)c3c2CCCC3)c(OC)c1 | -2 | -0.77 | -13 | 13 | -32 | -1
CCOc1ccccc1Nc1nc(N)nc(CN(C)C2CCCCC2)n1 | -4 | 1.2 | 12 | -12 | -7 | 80*
CCc1ccc(-c2csc(NC(=O)Oc3ccccc3)n2)cc1 | 13* | -0.76 | nt | nt | nt | nt
CC(C)Cn1c(N)c(C(=O)COC(=O)c2ccc3ccccc3n2)c(=O)n(C)c1=O | -3 | -0.63 | 0 | 0 | -4 | -5
COc1cccc(OCC(=O)O/N=C(\N)c2ccc(OC)c(OC)c2)c1 | 0 | -0.27 | nt | nt | nt | nt
CN(C)c1ccc(CC(=O)c2nc3ccccc3s2)cc1 | 2 | 1.1 | nt | nt | nt | nt
COC(=O)C1C(=O)C2=C(CC1C)NC(=O)CC2c1cccc(C)c1 (stereo not given) | -1 | 0.47 | -10 | 10 | 90* | 3
CCOc1ncccc1C(=O)OCC(=O)NCCc1ccc(OC)cc1 | 0 | 0.7 | nt | nt | nt | -4
O=C(Cn1c(=O)oc2cc(S(=O)(=O)N3CCCC3)ccc21)NCc1ccccn1 | 5.3* | 1.6 | nt | nt | nt | 2
SMILES | MRP1 act | sdo1 growth | NFkB transloc inh | NFkB transloc pot | IL1B cytotox | MRP resist rev
CCCC(=O)NC(=S)Nc1ccc(C(C)=O)cc1 | 11* | 0.98 | nt | nt | nt | nt
CCOC(=O)c1c(-c2ccc(C)o2)csc1NC(=O)CSc1ncn[nH]1 | 6.8* | -0.69 | 0 | 0 | 3 | 3
CCOC(=O)CSc1nnc(Cc2ccccc2)n1-c1cccc(Cl)c1 | 0 | -0.63 | 7 | -7 | -2 | 1
O=C(c1cccc(F)c1)N1CCN(Cc2ccco2)CC1 | -1 | 0.63 | -40 | 40* | -27 | 2
O=C(CSc1ncccc1-c1nc2ccccc2[nH]1)N1CCN(c2ccccc2F)CC1 | -4 | -0.55 | -15 | 15 | 85* | -13
COc1ccc(N/C(=C(/C(Cl)=C(Cl)Cl)[N+](=O)[O-])n2nnc3ccccc32)cc1OC | -6 | 0.23 | -8 | 8 | -3 | -11
CCOc1ccccc1Nc1nc(N)nc(CSc2nccc(C)n2)n1 | 0 | -0.38 | 6 | -6 | 1 | -7
Cc1cccc(NC(=O)/C(=C\c2ccc([N+](=O)[O-])o2)NC(=O)c2ccc(Cl)cc2)c1 | 5.7* | -0.26 | nt | nt | nt | nt
CNC(=O)c1sc(-c2ccc(Cl)cc2)nc1C | 2 | 1.6 | 15 | -15 | 75* | -3
